# Measurements: ChEMBL document CHEMBL3988442, “University of Dundee, Small-Polar-MMV Screening Library” (2021)
# For some assays here: Measured potencies and affinities stand elsewhere.
# Experiments:
# Set-up in all cases: scale not given: direction of the effect not stated beside the values
# [1] = target: Protein translocase subunit SecA (Escherichia coli (strain K12)) (UniProt P10408); assay: Assay to Identify E. coli SecA ATPase Inhibitors; type: functional; details: 30 µM
# [2] = target: T1, Ubiquitin-activating enzyme e1, putative (Leishmania donovani (strain BPK282A1)) (UniProt E9BSI1); assay: Leishmania donovani Ubiquitin Activating Enzyme (LdE1); type: functional; details: 30 µM
# T1 sequence (whole entry): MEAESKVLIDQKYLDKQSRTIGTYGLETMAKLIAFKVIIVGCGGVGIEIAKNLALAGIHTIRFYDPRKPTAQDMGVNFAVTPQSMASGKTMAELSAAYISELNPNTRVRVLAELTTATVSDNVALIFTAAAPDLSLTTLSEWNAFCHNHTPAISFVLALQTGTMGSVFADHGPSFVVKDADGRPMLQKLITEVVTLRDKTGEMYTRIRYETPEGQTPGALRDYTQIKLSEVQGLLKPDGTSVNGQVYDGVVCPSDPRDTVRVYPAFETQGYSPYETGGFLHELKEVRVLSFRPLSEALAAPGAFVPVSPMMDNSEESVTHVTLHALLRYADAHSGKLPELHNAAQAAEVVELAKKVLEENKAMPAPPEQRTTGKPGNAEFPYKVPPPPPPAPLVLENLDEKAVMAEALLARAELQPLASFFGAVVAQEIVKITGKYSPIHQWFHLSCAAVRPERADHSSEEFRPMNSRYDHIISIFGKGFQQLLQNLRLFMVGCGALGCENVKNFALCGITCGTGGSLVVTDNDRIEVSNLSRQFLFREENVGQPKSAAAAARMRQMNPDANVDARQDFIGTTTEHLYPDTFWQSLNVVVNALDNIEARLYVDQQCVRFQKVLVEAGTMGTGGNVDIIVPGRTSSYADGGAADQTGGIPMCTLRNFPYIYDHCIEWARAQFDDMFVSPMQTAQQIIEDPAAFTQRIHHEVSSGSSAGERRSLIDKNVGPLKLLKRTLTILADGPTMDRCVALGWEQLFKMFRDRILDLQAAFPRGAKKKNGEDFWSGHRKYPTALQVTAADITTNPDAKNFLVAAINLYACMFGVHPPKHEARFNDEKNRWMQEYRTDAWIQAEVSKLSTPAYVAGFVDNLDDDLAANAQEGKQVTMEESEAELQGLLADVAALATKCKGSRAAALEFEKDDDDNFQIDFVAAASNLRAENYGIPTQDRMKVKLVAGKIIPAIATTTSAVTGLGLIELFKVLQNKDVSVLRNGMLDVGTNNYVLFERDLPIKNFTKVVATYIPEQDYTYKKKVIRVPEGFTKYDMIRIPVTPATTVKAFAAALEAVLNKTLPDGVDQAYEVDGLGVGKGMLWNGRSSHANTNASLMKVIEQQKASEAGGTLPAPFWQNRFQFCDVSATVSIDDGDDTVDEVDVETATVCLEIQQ
# [3] = target: AMP-activated protein kinase, AMPK (Homo sapiens) (UniProt P54646+O43741+P54619+Q9UGJ0+Q9Y478+Q13131+Q9UGI9); assay: AMP-dependent Kinase enzyme assay. An in vitro enzyme assay that detects ADP turnover that is directly proportional to AMPK activity. This uses naive AMPK that is activated during the assay with MK-8722; type: functional; details: 30 µM
# [4] = target: Sialic acid-binding Ig-like lectin 9 (Homo sapiens) (UniProt Q9Y336); assay: Hs-Siglec9 ALPHAscreen SOP 20170721; details: 10 µM
# [5] = system: Trypanosoma cruzi; assay: Trypanosoma cruzi phosphomannomutase and mannose-1-phosphate guanylyltransferase assay; type: functional; details: 10 µM
# [6] = target: T2, Arginase-2, mitochondrial (Homo sapiens) (UniProt P78540); assay: in vitro enzyme assay to detect the production of urea directly proportional to the activity of Arginase II; type: functional; details: 33.3 µM; note: in the data most compounds retested in dose-response had high values
# T2 sequence (whole entry): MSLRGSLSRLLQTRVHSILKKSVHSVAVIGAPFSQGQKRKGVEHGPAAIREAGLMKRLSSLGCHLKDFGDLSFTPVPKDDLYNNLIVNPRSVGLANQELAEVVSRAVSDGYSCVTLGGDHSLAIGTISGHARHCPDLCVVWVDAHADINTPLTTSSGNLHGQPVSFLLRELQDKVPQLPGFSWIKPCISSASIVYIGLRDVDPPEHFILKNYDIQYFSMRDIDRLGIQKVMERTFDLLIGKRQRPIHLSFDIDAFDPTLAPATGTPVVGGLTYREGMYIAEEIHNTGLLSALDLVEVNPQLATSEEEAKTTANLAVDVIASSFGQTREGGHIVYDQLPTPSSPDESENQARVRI
# [7] = target: T3, Proteasome subunit beta (Trypanosoma cruzi) (UniProt O96673); assay: Trypanosoma cruzi proteasome chymotrypsin-like activity (TcProtChymo) assay.; note: in the data most compounds retested in dose-response had high values; type: functional; details: 9.37 µM
# T3 sequence (whole entry): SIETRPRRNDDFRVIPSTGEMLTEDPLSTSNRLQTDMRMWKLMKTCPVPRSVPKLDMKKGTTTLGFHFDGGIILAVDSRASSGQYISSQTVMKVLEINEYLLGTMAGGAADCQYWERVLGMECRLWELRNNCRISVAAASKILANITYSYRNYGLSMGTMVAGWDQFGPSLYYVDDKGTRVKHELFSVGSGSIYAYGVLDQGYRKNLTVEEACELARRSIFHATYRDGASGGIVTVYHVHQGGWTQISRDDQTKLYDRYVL
# [8] = species on record: Homo sapiens; assay: To identify inhibition of the IFN signalling (Jak-Stat) pathway via expression of an eGFP reporter gene under the control of an IFN-stimulated response element (ISRE) containing MxA promoter.; type: functional; details: 30 µM
# [9] = target: T4, Tyrosyl-tRNA synthetase, putative (Trypanosoma cruzi (strain CL Brener)) (UniProt Q4DSP6); assay: Trypanosoma cruzi tyrosyl tRNA synthetase (TcYRS) _High Tyrosine SOP; type: functional; details: 30 µM; note: in the data most compounds retested in dose-response had high values
# T4 sequence (whole entry): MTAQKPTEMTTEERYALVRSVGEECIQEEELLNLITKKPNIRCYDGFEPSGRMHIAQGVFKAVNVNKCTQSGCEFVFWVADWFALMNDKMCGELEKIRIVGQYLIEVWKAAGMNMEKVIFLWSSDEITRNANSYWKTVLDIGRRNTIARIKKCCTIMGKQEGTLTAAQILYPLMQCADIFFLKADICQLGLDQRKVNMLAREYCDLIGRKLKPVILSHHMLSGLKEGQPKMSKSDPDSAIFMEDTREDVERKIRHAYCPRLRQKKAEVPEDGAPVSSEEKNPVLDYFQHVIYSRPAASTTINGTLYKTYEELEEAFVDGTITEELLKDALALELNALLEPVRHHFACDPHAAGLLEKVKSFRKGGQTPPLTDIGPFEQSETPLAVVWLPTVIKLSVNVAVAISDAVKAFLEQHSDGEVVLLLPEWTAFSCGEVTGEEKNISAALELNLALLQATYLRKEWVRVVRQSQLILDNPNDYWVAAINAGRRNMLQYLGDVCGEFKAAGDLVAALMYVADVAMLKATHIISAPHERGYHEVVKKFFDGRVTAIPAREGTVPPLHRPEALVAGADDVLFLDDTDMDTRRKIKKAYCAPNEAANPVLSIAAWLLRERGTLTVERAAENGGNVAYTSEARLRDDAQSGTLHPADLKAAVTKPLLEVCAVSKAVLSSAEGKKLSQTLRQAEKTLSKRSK
# [10] = target: T4, Tyrosyl-tRNA synthetase, putative (Trypanosoma cruzi (strain CL Brener)); assay: Trypanosoma cruzi tyrosyl tRNA synthetase (TcYRS) SOP; type: functional; details: 30 µM
# [11] = target: Chromo domain-containing protein 1 (Saccharomyces cerevisiae (strain ATCC 204508 / S288c) (Baker's yeast)) (UniProt P32657); assay: ScCHD-1 Enzyme Inhibition Assay; type: functional; details: 30 µM; note: in the data most compounds retested in dose-response had high values
# Chain of Chromo domain-containing protein 1 (Saccharomyces cerevisiae (strain ATCC 204508 / S288c) (Baker's yeast)) (P32657 whole entry, the tested form may be a part): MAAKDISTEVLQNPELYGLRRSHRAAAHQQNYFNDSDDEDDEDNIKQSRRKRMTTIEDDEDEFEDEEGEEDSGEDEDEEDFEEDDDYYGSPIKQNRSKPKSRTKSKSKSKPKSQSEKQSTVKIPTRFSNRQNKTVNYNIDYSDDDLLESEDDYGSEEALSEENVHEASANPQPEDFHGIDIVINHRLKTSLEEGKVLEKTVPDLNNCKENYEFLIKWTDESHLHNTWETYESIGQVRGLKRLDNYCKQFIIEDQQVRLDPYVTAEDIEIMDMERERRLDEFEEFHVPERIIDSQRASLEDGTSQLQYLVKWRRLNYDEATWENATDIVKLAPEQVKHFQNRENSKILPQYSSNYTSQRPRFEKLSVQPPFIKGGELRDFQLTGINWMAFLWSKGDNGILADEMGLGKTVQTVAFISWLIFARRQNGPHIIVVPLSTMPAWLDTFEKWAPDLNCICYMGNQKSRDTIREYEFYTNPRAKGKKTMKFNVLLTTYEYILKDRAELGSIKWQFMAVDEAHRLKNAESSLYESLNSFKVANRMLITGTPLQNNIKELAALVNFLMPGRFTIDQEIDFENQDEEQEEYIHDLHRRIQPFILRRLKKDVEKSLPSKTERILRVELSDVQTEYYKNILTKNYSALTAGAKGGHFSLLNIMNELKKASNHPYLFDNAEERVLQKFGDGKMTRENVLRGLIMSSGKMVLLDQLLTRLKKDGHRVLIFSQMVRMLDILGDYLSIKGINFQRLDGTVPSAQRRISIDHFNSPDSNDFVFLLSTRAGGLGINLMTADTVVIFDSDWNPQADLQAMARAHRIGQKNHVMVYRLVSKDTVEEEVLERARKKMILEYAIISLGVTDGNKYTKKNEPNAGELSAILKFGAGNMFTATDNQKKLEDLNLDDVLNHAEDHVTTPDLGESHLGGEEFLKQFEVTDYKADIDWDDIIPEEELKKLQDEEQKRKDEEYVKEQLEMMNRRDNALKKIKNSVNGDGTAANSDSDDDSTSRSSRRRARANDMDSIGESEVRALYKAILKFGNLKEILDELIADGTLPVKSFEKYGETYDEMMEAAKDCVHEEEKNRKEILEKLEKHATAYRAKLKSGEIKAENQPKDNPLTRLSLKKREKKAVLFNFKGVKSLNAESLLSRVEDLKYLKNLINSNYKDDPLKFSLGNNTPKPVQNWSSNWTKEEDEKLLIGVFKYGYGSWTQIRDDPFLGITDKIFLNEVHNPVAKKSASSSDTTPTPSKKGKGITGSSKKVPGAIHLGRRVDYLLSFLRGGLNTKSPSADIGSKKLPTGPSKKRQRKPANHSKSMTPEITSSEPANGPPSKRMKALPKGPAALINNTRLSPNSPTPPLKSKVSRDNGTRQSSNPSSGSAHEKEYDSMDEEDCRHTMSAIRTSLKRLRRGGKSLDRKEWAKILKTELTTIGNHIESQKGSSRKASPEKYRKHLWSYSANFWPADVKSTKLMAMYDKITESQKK
# Chain of Sialic acid-binding Ig-like lectin 9 (Homo sapiens) (Q9Y336 whole entry): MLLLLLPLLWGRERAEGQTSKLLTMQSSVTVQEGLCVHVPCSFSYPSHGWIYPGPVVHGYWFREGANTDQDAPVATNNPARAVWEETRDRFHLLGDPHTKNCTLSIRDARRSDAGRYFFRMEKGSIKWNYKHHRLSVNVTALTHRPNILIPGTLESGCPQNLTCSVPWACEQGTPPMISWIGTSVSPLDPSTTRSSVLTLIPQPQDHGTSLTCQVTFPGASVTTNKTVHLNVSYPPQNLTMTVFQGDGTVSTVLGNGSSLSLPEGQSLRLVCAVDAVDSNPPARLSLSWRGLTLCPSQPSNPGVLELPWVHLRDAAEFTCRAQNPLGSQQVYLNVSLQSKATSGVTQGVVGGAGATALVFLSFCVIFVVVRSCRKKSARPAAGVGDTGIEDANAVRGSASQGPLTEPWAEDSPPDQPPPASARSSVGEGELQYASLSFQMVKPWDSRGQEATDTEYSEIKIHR
# Chain of Protein translocase subunit SecA (Escherichia coli (strain K12)) (P10408 whole entry): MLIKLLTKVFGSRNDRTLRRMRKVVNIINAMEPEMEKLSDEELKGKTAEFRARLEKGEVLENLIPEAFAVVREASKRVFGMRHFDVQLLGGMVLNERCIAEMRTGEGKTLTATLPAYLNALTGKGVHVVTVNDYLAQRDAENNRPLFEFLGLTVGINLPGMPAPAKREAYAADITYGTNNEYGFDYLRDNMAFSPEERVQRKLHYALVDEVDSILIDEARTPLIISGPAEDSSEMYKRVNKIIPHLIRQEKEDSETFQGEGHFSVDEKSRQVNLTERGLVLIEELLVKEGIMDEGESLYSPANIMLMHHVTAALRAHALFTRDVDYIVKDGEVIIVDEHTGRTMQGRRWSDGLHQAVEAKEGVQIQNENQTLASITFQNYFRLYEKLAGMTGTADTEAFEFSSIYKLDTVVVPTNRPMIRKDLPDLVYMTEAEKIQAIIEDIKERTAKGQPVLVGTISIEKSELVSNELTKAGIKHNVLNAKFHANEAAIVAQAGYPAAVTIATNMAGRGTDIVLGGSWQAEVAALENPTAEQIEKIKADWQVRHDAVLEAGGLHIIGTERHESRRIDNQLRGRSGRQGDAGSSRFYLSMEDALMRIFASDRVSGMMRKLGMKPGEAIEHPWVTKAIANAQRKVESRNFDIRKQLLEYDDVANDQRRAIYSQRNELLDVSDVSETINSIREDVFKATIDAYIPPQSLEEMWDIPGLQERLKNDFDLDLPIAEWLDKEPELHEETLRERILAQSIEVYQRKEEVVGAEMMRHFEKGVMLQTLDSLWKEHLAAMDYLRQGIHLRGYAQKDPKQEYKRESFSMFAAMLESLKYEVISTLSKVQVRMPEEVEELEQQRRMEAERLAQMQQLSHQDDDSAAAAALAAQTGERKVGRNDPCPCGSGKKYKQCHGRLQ
Structure (SMILES),Percent Effect [1],Percent Effect [2],Percent Effect [3],Percent Effect [4],Percent Effect [5],Percent Effect [6],Percent Effect [7],Percent Effect [8],Percent Effect [9],Percent Effect [10],Percent Effect [11]
FC(F)(F)c1cccc(C2(CNCc3ccncc3)CCOCC2)c1,-0.743%,10.8%,-6.5%,-1.68%,-2.34%,-1.67%,13.9%,23.6%,7.92%,11%,16.9%
CCOc1ccccc1C(=O)NS(=O)(=O)c1ccc2c(c1)OCCCO2,-5.62%,5.26%,-3.19%,0.997%,3.08%,-3.24%,8.04%,7.05%,-29.1%,-21%,-8.5%
Cc1cccc(-c2ccc(C(=O)NCC3CCOC3)c(=O)[nH]2)c1 (stereo unspecified),-2.02%,10.8%,-7.21%,7.34%,-0.472%,-4.41%,-0.18%,12.2%,5.42%,11.1%,-8.03%
c1cc2c(cc1C1CCCN1Cc1nnnn1C1CC1)OCCO2 (stereo unspecified),-3.24%,6.94%,-13.5%,29.5%,6.32%,-5.74%,4.39%,-5.04%,5.26%,15.4%,-4.08%
O=C(c1n[nH]c2ccccc12)N1CCCC1c1noc(C2CC2)n1 (stereo unspecified),-4.36%,7.59%,-0.141%,0.249%,8.4%,5.32%,1.39%,-4.43%,4.43%,13.9%,-5.81%
Cc1ncc(CNC(=O)Nc2cc(C(F)(F)F)c[nH]c2=O)s1,-6.87%,-1.39%,-10.2%,-4.64%,-5.34%,2.65%,18.2%,-11.2%,-1.05%,-2.56%,0.478%
CCn1nc(CC(C)C)cc1C(=O)NCCn1cccc1,-6.33%,-1.39%,1.75%,1.17%,-3.01%,-3.09%,11.6%,-24.3%,0%,-2.56%,1.57%
COc1nn(C)cc1C(=O)N1CCC(c2nnc(C3CC3)o2)CC1,-2.78%,10.4%,4.71%,4.31%,-0.888%,9.68%,11.5%,16.4%,8.47%,11.5%,-10.2%
Cc1noc([C@@H]2CC[C@@H]3[C@@H](CCN3S(=O)(=O)c3cccnc3)O2)n1,-1.26%,5.41%,9.76%,-4.15%,-3.12%,1.67%,9.89%,3.62%,6.93%,13.4%,3.12%
O=C1N(c2ccc(F)cc2)Cc2nc(=O)n(Cc3cccc(Cl)c3)n21,0.397%,-4%,8.75%,4.81%,-5.11%,-3.35%,5.36%,-6.59%,-5.29%,-2.56%,-4.31%
Cc1nc[nH]c1CN(C)CC1CCCN(CCc2ccc(Cl)cc2)C1 (stereo unspecified),0.978%,-5.48%,4.19%,6.4%,4.11%,10.4%,5.32%,61.3%,9.68%,2.5%,-4.79%
COc1cc(C)nc(N2CCN(C(=O)CCn3cc(C)cn3)CC2)n1,-1.32%,10.1%,1.67%,2.37%,-6.52%,4.94%,-6.47%,11%,-6.4%,11.4%,-2.89%
Cc1ncsc1CN1CC[C@H]2C(=O)N(c3ccccc3)CCO[C@H]2C1,-1.58%,10.7%,7.3%,-5.67%,-0.591%,1.17%,16.5%,14.6%,11.7%,16.7%,-4.23%
CCc1c(C)sc(NC(=O)CN2CCN(CC)CC2)c1C(=O)OC,-1.97%,-12.5%,-2.07%,3.39%,2.62%,0%,-2.46%,-12.9%,0%,-2.56%,2.67%
Cc1cnn(C2CN(CC(=O)NCCc3ccccc3)C2)c1,-3.73%,-10.5%,3.48%,3.23%,1.21%,-2.16%,-0.254%,8.21%,5.42%,13.6%,4.88%
Cc1ccc(O)c(CNC2CCc3nc(C(C)C)nn3C2)n1 (stereo unspecified),-9.46%,13.2%,2.66%,6.11%,3.02%,-5.92%,8.15%,-5.66%,1.06%,10.4%,-14.7%
